Laboratory results published in PubChem BioAssay (NCI).
This is part of a sample that, as a whole, favours compounds with a hit. Of some 83,000 tested, about 20% had one in any assay.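 Values shown are percent growth following 48 h exposure of cells in 96-well plates to a single concentration of compound; below 10 was considered active.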 A number with no mark means an inactive call. Activity calls are given as the source filed them.

Columns and labels:
Experiment in all cases: NCI-60 one-dose screen, 48 h (100 = growth as untreated, 0 = no growth, -100 = all killed)
Conditions in all cases: 10 µM unless noted
SR leukemia = test system: SR leukemia
RPMI-8226 leukemia = test system: RPMI-8226 leukemia
OVCAR-8 ovarian = test system: OVCAR-8 ovarian
OVCAR-5 ovarian = test system: OVCAR-5 ovarian
OVCAR-4 ovarian = test system: OVCAR-4 ovarian
SK-OV-3 ovarian = test system: SK-OV-3 ovarian
IGROV1 ovarian = test system: IGROV1 ovarian
OVCAR-3 ovarian = test system: OVCAR-3 ovarian
HS 578T breast = test system: HS 578T breast
NCI/ADR-RES ovarian = test system: NCI/ADR-RES ovarian
T-47D breast = test system: T-47D breast
BT-549 breast = test system: BT-549 breast
MDA-MB-435 melanoma = test system: MDA-MB-435 melanoma
SW-620 colon = test system: SW-620 colon
MCF7 breast = test system: MCF7 breast
HCT-116 colon = test system: HCT-116 colon
HCC-2998 colon = test system: HCC-2998 colon
KM12 colon = test system: KM12 colon

| SMILES | growth (SR leukemia) | growth (RPMI-8226 leukemia) | growth (OVCAR-8 ovarian) | growth (OVCAR-5 ovarian) | growth (OVCAR-4 ovarian) | growth (SK-OV-3 ovarian) | growth (IGROV1 ovarian) | growth (OVCAR-3 ovarian) | growth (HS 578T breast) | growth (NCI/ADR-RES ovarian) | growth (T-47D breast) | growth (BT-549 breast) | growth (MDA-MB-435 melanoma) | growth (SW-620 colon) | growth (MCF7 breast) | growth (HCT-116 colon) | growth (HCC-2998 colon) | growth (KM12 colon) |
| --- | --- | --- | --- | --- | --- | --- | --- | --- | --- | --- | --- | --- | --- | --- | --- | --- | --- | --- |
| C=C1C(=O)O[C@H]2[C@H]1CC/C(COC(=O)NCc1ccc(Cn3c(=O)sn(CCCCC)c3=O)cc1)=C\CC[C@@]1(C)O[C@@H]21 | 3.58% (active) | -22.8% (active) | 58% | 72.5% | 29.5% | 93.6% | 24.1% | -56.1% (active) | 71% | 99.8% | 0.543% (active) | 42.5% | 25.7% | -61.1% (active) | 6.29% (active) | -12.3% (active) | 94.6% | 95.9% |
| Cc1csc(Nc2nc(-c3ccccn3)nc(C(Cl)(Cl)Cl)n2)n1 | 53.2% | 91.5% | 77.7% | 108% | 83.6% | 97.8% | 82.1% | 97.4% | 115% | 66.8% | 78.8% | 110% | 82.3% | 86.3% | 84.2% | 75% | 107% | 82.8% |
| CCOC(=O)c1c(C(=O)c2cn(C)c3ccc(Br)cc23)c(-c2cn(C)c3ccc(Br)cc23)n(NC(=O)OC(C)(C)C)c1C | 89.1% [100 µM] | 69.2% [100 µM] | 71.8% [100 µM] | 92.3% [100 µM] | 105% [100 µM] | 54.8% [100 µM] | 70.7% [100 µM] | 88.5% [100 µM] | 46.8% [100 µM] | 85.4% [100 µM] | 58.8% [100 µM] | 39.2% [100 µM] | 96.5% [100 µM] | 91.8% [100 µM] | 78.3% [100 µM] | 54% [100 µM] | 111% [100 µM] | 89.4% [100 µM] |
| C#COc1cccc(Nc2c(C#N)cnc3ncc(NC(=O)CCl)cc23)c1 | 10.2% [6.25 µM] | -18.2% [6.25 µM] (active) | 32.2% [6.25 µM] | 42.9% [6.25 µM] | 54.5% [6.25 µM] | 60.4% [6.25 µM] | 14.1% [6.25 µM] | 7.58% [6.25 µM] (active) | 66.8% [6.25 µM] | 76.5% [6.25 µM] | 4.8% [6.25 µM] (active) | 40.3% [6.25 µM] | 41.4% [6.25 µM] | 9.61% [6.25 µM] (active) | 5.39% [6.25 µM] (active) | -3.66% [6.25 µM] (active) | 31.7% [6.25 µM] | 31.4% [6.25 µM] |
| O=C(N/N=C/c1c(Cl)cccc1Cl)c1cccnc1Nc1cccc(C(F)(F)F)c1 | 54.5% | 3.23% (active) | 49.4% | 53.4% | 25.1% | 27% | 31.8% | 46.8% | 112% | 31% | 15.7% | 43% | 36.2% | 44.9% | 23.2% | 35.5% | 72.2% | 41.9% |
| NC(=O)c1c(NC(=O)c2ccc3ccccc3c2)sc2c1CCC(=O)C2 | 8.41% (active) | -12.1% (active) | 46.1% | 74.7% | 5.13% (active) | 104% | 42.7% | 23% | 49.6% | 85.3% | 33.4% | 20.9% | 92.8% | 14.3% | 52.6% | 7.15% (active) | 107% | 34.9% |
| C=CCSc1nnc(NC(=O)CCl)s1 | 88.4% | 73% | 92.5% | 120% | 73.2% | 119% | 81.6% | 94.8% | 93.7% | 93% | 90.3% | 79% | 90.8% | 105% | 90.1% | 86.3% | 130% | 95.3% |
| Nc1nc2ccccc2c2c(=O)c3cccc(Cl)c3sc12 | 89% | 96.1% | 94% | 75% | 81.1% | 86.5% | 73.8% | 115% | 101% | 93.1% | 38.7% | 99.2% | 96.9% | 89% | 12.2% | 64.8% | 63% | 89.8% |
| CCc1ccc(CCCC(=O)O)cc1 | 96.2% | 103% | 107% | 98.3% | 104% | 100% | 105% | 108% | 101% | 99.1% | 98.8% | 101% | 103% | 108% | 93.6% | 98.1% | 117% | 106% |
| OCCn1cc(-c2nc(-c3c[nH]c4ncccc34)cs2)c2ccccc21 | 53.5% | 57.8% | 90.4% | 90.5% | 51.7% | 70.2% | 56.1% | 81.7% | 71.3% | 94.6% | 37.3% | 76% | 52.1% | 91.5% | 32.9% | 85.2% | 52% | 48% |
| CCOc1ccccc1Cn1ccnc1CCc1c(Cl)c(O)cc(O)c1C(=O)OC | 91.5% | 86.9% | 97.7% | 95.8% | 114% | 91.9% | 94.8% | 106% | 107% | 93.5% | 92.4% | 98.8% | 110% | 104% | 91.7% | 89.3% | 97.8% | 98.4% |
| CC(=O)c1c(C)nc(SCC(=O)Nc2cccc(O)c2)n1-c1ccc(Cl)cc1 | 103% | 97% | 99.8% | 104% | 89.1% | 104% | 99% | 103% | 82.1% | 98.9% | 95.9% | 93.1% | 84.7% | 87.3% | 91.1% | 94.8% | 99.3% | 93.7% |
| N#CC1=C(N)Oc2c(c(=O)[nH]c3ccc(Cl)cc23)C12C(=O)c1ccccc1C2=O | 101% | 96.2% | 102% | 96.1% | 93.1% | 101% | 100% | 93.4% | 83.3% | 102% | 98.2% | 89% | 92.6% | 86.5% | 96.4% | 95.7% | 109% | 90.7% |
| C/C(=N\O)c1ccc(Cl)cc1 | 78.1% | 107% | 88.6% | 118% | 109% | 108% | 155% | 113% | 90.4% | 108% | 110% | 96% | 112% | 99.9% | 101% | 97.5% | 95.9% | 118% |
| N#Cc1nc(-c2ccc(F)cc2)oc1S(=O)(=O)N1CCCCC1 | 1.55% (active) | 49.4% | 58.3% | 95.9% | 57.4% | 104% | 59.6% | -54.5% (active) | 95.6% | 97.7% | 2.97% (active) | 80% | 83.8% | -72.2% (active) | 56% | -19.4% (active) | 105% | 99.1% |
| COc1ccc(/C=N/C2=C(C#N)C(c3ccccc3)c3ccc4ccccc4c3O2)cc1 (stereo unspecified) | 23.6% | 8.19% (active) | 14.1% | 26.7% | 56.6% | 21.6% | 26.2% | 2.08% (active) | 29.8% | 4.68% (active) | 46.7% | 12.9% | -56.3% (active) | 24.3% | 12.2% | 10.3% | -6.81% (active) | 17.5% |
| C=CCOC(=O)Nc1cccn([C@H](Cc2ccccc2)C(=O)NCCC(C)C)c1=O | 64.6% | 85.9% | 102% | 117% | 92.7% | 103% | 106% | 119% | 103% | 93.1% | 93.8% | 132% | 108% | 109% | 92.8% | 109% | 105% | 110% |
